ELG1 genotoxic: induces genotoxicity in HEK293T cells with luciferase-tagged ELG1. HEK293T ELG1-luciferase reporter, luminescence, 16 h. Potency, µM (top dose mostly 46 µM), most hits filed as activators. hit rate 1.3% among 330,000. AID 504466; note: nearly all actives have a fitted effect of over 60% in size
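Luminescence read-out: rising ELG1-luciferase signal, reflecting elevated ELG1 protein under genetic stress, flags genotoxic compounds. Cells were treated for 16 hr at 37 °C before ONE-Glo detection.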
AT treatment: potential ataxia-telangiectasia treatments restoring KAP-1 phosphorylation; Potency, µM (series often up to 57.5 µM), hits mostly activators; AID 485349; hit rate 0.19% among 320,000; F2112 A-T fibroblasts, KAP-1 phosphorylation AlphaLISA; neocarzinostatin DNA damage 30 min before lysis; note: nearly all actives have a fitted effect of over 45% in size
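hTERT-immortalized A-T patient fibroblasts (F2112), 500 cells/well in OPTI-MEM, 1% FBS, got compounds for 60 min, then NCS for 30 min at 37C. Lysates were then assayed for phospho-KAP-1 by AlphaLISA (anti-pKAP1 donor, anti-KAP1 acceptor beads), 6 hr at 25C.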
p53 reactivator: mutant p53 re-activation in reporter cells; AID 504706; hit rate 0.063% among 320,000; H1299 p53-A138V BP100-luciferase reporter, luminescence, 24 h; Potency, µM (doses to about 92.2 µM), actives largely listed as activators; note: nearly all actives have a fitted effect of over 45% in size
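H1299 (p53-null), stable ts p53-A138V + BP100-Luc; 1000 cells/well, Opti-MEM/10% FBS; cpd 4 pt, 1:5; 24 h, 37 deg C, 5% CO2; detection reagent 10 min RT; luminescence.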
ELG1 repair inh: ELG1-dependent DNA repair inhibition | Potency, µM (titrated, usually from 46.1 µM), actives largely listed as inhibitors | hit rate 2.3% among 330,000 | HEK293T ELG1-luciferase reporter, luminescence, 16 h; DNA damage induced by 5-fluorouridine; note: nearly all actives have a fitted effect of over 55% in size
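Luminescence from the luciferase reporter, measured 30 min after ONE-Glo reagent at room temperature, was the read-out. Beforehand, 2,000 cells per well were exposed for 16 hr at 37 °C to 5-fluorouridine together with compound or vehicle.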
SW480 rereplic: induces DNA re-replication in SW480 colon adenocarcinoma cells. SW480 DNA re-replication, Hoechst DNA content imaging, 48 h. Potency, µM (top dose mostly 46.1 µM), actives largely listed as activators. AID 624297. hit rate 1.8% among 340,000; note: nearly all actives have a fitted effect of over 55% in size
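Image-based read-out: total Hoechst fluorescence of nuclei (405 nm excitation, 500-530 nm emission), with hits raising the fraction of high-intensity nuclei. SW480 colon cells incubated 48 hr with compounds at 37 C.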
MCF10A rereplic: induces DNA re-replication in MCF 10a normal breast cells | MCF 10A DNA re-replication, Hoechst nuclear intensity, 48 h | Potency, µM (highest dose often 46.1 µM), usual class: activators | hit rate 2.9% among 350,000 | AID 624296; note: nearly all actives have a fitted effect of over 50% in size
Of the large screens only hits and unclear results are named; the others gave an inactive call. The list is not random: actives were taken first. Their share in the collection is about 7.1%. Calls come from the whole dose curve; as a rule, active = well fitted curve in the direction sought with a large enough effect; inconclusive = small, poorly fitted or top-dose-only effect, or another doubt; inactive = no such curve, though single readings can be large; an effect the other way counts as inactive or inconclusive.

CCN(C[C@H]1N[C@@](Cc2ccccc2)(C(=O)OC)[C@H]2C(=O)N(Cc3ccccc3)C(=O)[C@@H]12)C(=O)C1CCCCC1	SW480 rereplic inconclusive
COC(=O)c1ccc2nc(-c3ccc4c(c3)OCO4)cn2c1	ELG1 genotoxic inconclusive, ELG1 repair inh inconclusive
COCCCn1cnc2c(c1=O)c1nc3ccccc3nc1n2-c1ccccc1	none
Oc1ccc(/C=N/Nc2nc(N3CCCCCC3)nc(N3CCCCCC3)n2)c(O)c1	ELG1 repair inh inconclusive, SW480 rereplic inconclusive, MCF10A rereplic inconclusive
Cc1ccc(C)c(NC(=O)Nn2cnnc2)c1	none
Cc1ccc(S(=O)(=O)c2c(N)n(CCN3CCOCC3)c3nc4ccccc4nc23)cc1C	ELG1 repair inh inconclusive, MCF10A rereplic inconclusive
CC(=O)c1nn(-c2cccc(Br)c2)cc1C(=O)c1ccc(Cl)cc1	SW480 rereplic inconclusive, MCF10A rereplic 4.61µM
Cc1cc(-c2nc(C)c(C(=O)NNS(=O)(=O)c3ccc(Cl)cc3Cl)s2)no1	none
CC(=O)C(C)Oc1ccc2c3c(c(=O)oc2c1)CCCCC3 (configuration not stated)	ELG1 genotoxic 9.2µM, p53 reactivator inconclusive, ELG1 repair inh inconclusive
COc1ccc(-n2nc(C(=O)NCC(=O)NC3CCCCCC3)c3ccccc3c2=O)cc1OC	ELG1 repair inh 18µM
CCOc1cc(S(=O)(=O)N2CCCC2)ccc1Cl	SW480 rereplic 0.73µM, MCF10A rereplic 1µM (no result: AT treatment)
O=C(NCc1c[nH]c2ccccc12)c1ccccc1	none (no result: ELG1 genotoxic, AT treatment, p53 reactivator, ELG1 repair inh)
Cc1ccc(NC(=O)NNC(=O)c2cc3ccccc3cc2O)c(C)c1	none
Cc1ccc(C(=O)Nc2ccc3c(c2)CCC3)cc1	ELG1 genotoxic 0.18µM, ELG1 repair inh inconclusive
CN1C2CCC1/C(=C\c1ccc(F)cc1)C(=O)/C2=C/c1ccc(F)cc1	ELG1 repair inh 18.4µM, SW480 rereplic inconclusive
COc1cccc(C(=O)Nc2nc(-c3ccc4c(c3)OCO4)cs2)c1	MCF10A rereplic 16µM
CC(C)CC(=O)Nc1cccc2c1C(=O)N(c1ccccc1)C2=O	none
Cc1ccnc2nc(C(=O)Nc3ccc4c(c3)OCO4)nn12	ELG1 genotoxic 2.59µM, p53 reactivator inconclusive, ELG1 repair inh inconclusive, MCF10A rereplic inconclusive
O=C(NCCc1ccccc1)c1ccc(CS(=O)Cc2ccc(Cl)cc2)o1 (configuration not stated)	SW480 rereplic inconclusive, MCF10A rereplic inconclusive
Cc1ccc2nc(NC(=O)c3ccc(-c4nc5ccccc5s4)s3)sc2c1	ELG1 genotoxic 16µM, p53 reactivator inconclusive, ELG1 repair inh inconclusive
COCC(C)N=C1NN=C(c2ccc(NC(C)=O)cc2)CS1 (configuration not stated)	ELG1 repair inh inconclusive, SW480 rereplic inconclusive, MCF10A rereplic 5.8µM
COc1ccc(C2C3=C(COC3=O)Oc3cc4c(cc32)OCO4)cc1OC (configuration not stated)	SW480 rereplic 5.8µM, MCF10A rereplic 2.31µM (no result: ELG1 genotoxic, AT treatment, p53 reactivator, ELG1 repair inh)
O=C(/C=C/c1ccc(N2CCCCC2)c([N+](=O)[O-])c1)c1ccc(O)cc1	ELG1 genotoxic 20.6µM, ELG1 repair inh inconclusive, SW480 rereplic inconclusive
CC(=O)c1c(C)[nH]c(C(=O)N2CCN(c3ccc(F)cc3)CC2)c1C	none
C[n+]1ccc(/C=C/c2ccccc2O)c2ccccc21	ELG1 repair inh inconclusive, MCF10A rereplic inconclusive
Cc1nc(NC(=O)c2ccc(-c3cc4ccccc4oc3=O)cc2)ccc1Br	ELG1 repair inh inconclusive
CCCN1C(C)C(C(=O)OCC)=CN(Cc2ccc(Br)cc2)S1(=O)=O (configuration not stated)	none
CCn1c(SCC(=O)N2c3ccccc3Sc3ccccc32)nnc1-c1ccco1	ELG1 repair inh inconclusive
CN1C2=CC=CC=CC2=[N+](C)C12C([N+](=O)[O-])=CC(=[N+]([O-])[O-])C=C2[N+](=O)[O-] (configuration not stated)	p53 reactivator inconclusive, SW480 rereplic 0.65µM, MCF10A rereplic inconclusive
C/C(=N\NC(=O)c1ccc(Cl)cc1)c1ccccn1	ELG1 genotoxic 3.26µM, p53 reactivator inconclusive, ELG1 repair inh inconclusive, SW480 rereplic inconclusive, MCF10A rereplic 3.66µM
CC(C)(c1ccccc1)c1ccc(OCC(O)CN2CCCC2)cc1 (configuration not stated)	SW480 rereplic 16.4µM, MCF10A rereplic inconclusive
CC(C)N=C1NN=C(c2ccc(Cl)c(Cl)c2)CS1	ELG1 genotoxic 2.1µM, ELG1 repair inh inconclusive, SW480 rereplic inconclusive, MCF10A rereplic inconclusive
Cc1cccn2c(=O)c3cc(C(=O)NC4CCCC4)n(C)c3nc12	SW480 rereplic 4.6µM, MCF10A rereplic 13µM
CCCn1c(CCNc2nc(-c3cccc(Br)c3)cs2)nc2ccccc21	none (no result: ELG1 genotoxic, AT treatment, p53 reactivator, ELG1 repair inh)
CC1=NN(c2ccccc2)C(=O)/C1=C/C=C/c1ccccc1	ELG1 repair inh 20.6µM, SW480 rereplic 7.31µM, MCF10A rereplic 9.2µM
O=C(NCCCCCCNC(=O)c1ccccc1O)c1ccccc1O	ELG1 repair inh 10.3µM
Cc1ccc(C)c(CSCc2nc3ccccc3[nH]2)c1	MCF10A rereplic 18µM
COc1ccc(-c2cc(C(=O)N3CCN(c4ccccc4O)CC3)c3ccccc3n2)cc1OC	ELG1 repair inh 9.2µM, SW480 rereplic inconclusive, MCF10A rereplic inconclusive
CC(C)c1c(C(=O)N/N=C/c2ccccc2OCc2c(F)cccc2Cl)nnn1-c1nonc1N	SW480 rereplic 9.2µM, MCF10A rereplic inconclusive
N#Cc1cc2c(=O)n3ccccc3nc2n(CCCn2ccnc2)c1=N	SW480 rereplic 15µM, MCF10A rereplic 9.2µM
CC1CCc2c(sc3[nH]c(=S)n(C)c(=O)c23)C1 (configuration not stated)	ELG1 repair inh inconclusive, SW480 rereplic 10µM
CCOc1ccc(C(C)NC(=O)c2cc(=O)[nH]c3ccccc23)cc1OCC (configuration not stated)	none
CCOc1ccc2nc(SCC(=O)NCc3ccccc3OC)[nH]c2c1	none
COc1ccc([C@H]2CC(=O)C=C(c3ccc(C)c([N+](=O)[O-])c3)C2)cc1	ELG1 repair inh inconclusive
CC(C)Cc1ccc(C(=O)Nc2ccc(Cc3ccncc3)cc2)o1	ELG1 repair inh 21µM
Cn1c(O)c(N=NC(=O)c2cc(-c3cccs3)nc3ccccc23)c2ccccc21	ELG1 repair inh 14.6µM, MCF10A rereplic inconclusive
CCOC(=O)N1CCN(C(=O)c2ccc(NS(=O)(=O)c3ccc4[nH]c(=O)[nH]c4c3)cc2)CC1	p53 reactivator inconclusive
COc1cccc(NC(=O)CSC2=C(C#N)C(c3ccco3)C3=C(CCCC3=O)N2)c1 (configuration not stated)	p53 reactivator inconclusive, SW480 rereplic 13µM, MCF10A rereplic 25µM
Clc1ccc(-n2nnc(-c3cccnc3Cl)n2)cc1Cl	ELG1 genotoxic 10µM, ELG1 repair inh inconclusive, MCF10A rereplic inconclusive
COc1ccc(/C=C(\C#N)C(=O)N2COCC2(C)C)cc1	ELG1 repair inh inconclusive
CCOc1ccccc1NC(=O)C1CCCCN1S(=O)(=O)c1ccccc1 (configuration not stated)	ELG1 repair inh 20.6µM
Cc1cccc(/C=N/NC(=O)c2ccccc2OCc2cccc(Br)c2)n1	ELG1 repair inh 16µM, MCF10A rereplic 18µM
CCOc1nc(NCCO)nc(Nc2ccc([N+](=O)[O-])cc2)n1	ELG1 repair inh 10µM
C=CCn1c(=NC(=O)c2cc(Cl)sc2Cl)sc2cc(S(N)(=O)=O)ccc21	MCF10A rereplic 21µM
COCCN(C(=O)COC(=O)c1cc2c(s1)CCCC2)c1c(N)n(Cc2ccccc2)c(=O)[nH]c1=O	none

High-throughput results (PubChem BioAssay)
